# Where a chain is given by its changes, count along the chain named. In all, about 16,000 sequences were measured (“ka relative to ugcaugu”: median about 0.0091, highest 2% from about 0.032 on). This is one part of a sample in which the highest values are shown more often than they occur.
# T1: RBFOX1 RRM (Homo sapiens, UniProt Q9NWB1 109-208)
# T1 sequence: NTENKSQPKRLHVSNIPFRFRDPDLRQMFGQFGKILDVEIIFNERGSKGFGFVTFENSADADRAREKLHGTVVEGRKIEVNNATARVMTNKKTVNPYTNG
# B1: UACUGGA (DNA:RNA)
# RNA: GGGAGACCGGAAUUCAGAUUGUCCUACUGGAUUAAAUCCCGUCGUAGCCACCA
# DNA 1: CAATCTGAATTCCGGTCTCCC
# DNA 2: TGGTGGCTACGACGGGATT
# B2: UCGUGAG (DNA:RNA)
# RNA: B1 RNA with A26C, C27G, G30A, A31G
# DNA 1: CAATCTGAATTCCGGTCTCCC
# DNA 2: TGGTGGCTACGACGGGATT
# B3: UGUGGCC (DNA:RNA)
# RNA: B1 RNA with A26G, C27U, U28G, G30C, A31C
# DNA 1: CAATCTGAATTCCGGTCTCCC
# DNA 2: TGGTGGCTACGACGGGATT
# B4: UGGCCUC (DNA:RNA)
# RNA: B1 RNA with A26G, C27G, U28C, G29C, G30U, A31C
# DNA 1: CAATCTGAATTCCGGTCTCCC
# DNA 2: TGGTGGCTACGACGGGATT
# B5: UGGCCGA (DNA:RNA)
# RNA: B1 RNA with A26G, C27G, U28C, G29C
# DNA 1: CAATCTGAATTCCGGTCTCCC
# DNA 2: TGGTGGCTACGACGGGATT
# B6: UGGCCUG (DNA:RNA)
# RNA: B1 RNA with A26G, C27G, U28C, G29C, G30U, A31G
# DNA 1: CAATCTGAATTCCGGTCTCCC
# DNA 2: TGGTGGCTACGACGGGATT
# B7: UGGCCGC (DNA:RNA)
# RNA: B1 RNA with A26G, C27G, U28C, G29C, A31C
# DNA 1: CAATCTGAATTCCGGTCTCCC
# DNA 2: TGGTGGCTACGACGGGATT
# B8: UGGCCGG (DNA:RNA)
# RNA: B1 RNA with A26G, C27G, U28C, G29C, A31G
# DNA 1: CAATCTGAATTCCGGTCTCCC
# DNA 2: TGGTGGCTACGACGGGATT
# B9: UGCGGUG (DNA:RNA)
# RNA: B1 RNA with A26G, U28G, G30U, A31G
# DNA 1: CAATCTGAATTCCGGTCTCCC
# DNA 2: TGGTGGCTACGACGGGATT
# B10: CAUGUGG (DNA:RNA)
# RNA: B1 RNA with U25C, C27U, U28G, G29U, A31G
# DNA 1: CAATCTGAATTCCGGTCTCCC
# DNA 2: TGGTGGCTACGACGGGATT
# B11: GCUACAC (DNA:RNA)
# RNA: GGGAGACCGGAAUUCAGAUUGUCCGCUACACUUAAAUCCCGUCGUAGCCACCA
# DNA 1: CAATCTGAATTCCGGTCTCCC
# DNA 2: TGGTGGCTACGACGGGATT
# B12: CAAUAAC (DNA:RNA)
# RNA: B11 RNA with G25C, C26A, U27A, A28U, C29A
# DNA 1: CAATCTGAATTCCGGTCTCCC
# DNA 2: TGGTGGCTACGACGGGATT
# B13: CGAGGGG (DNA:RNA)
# RNA: B1 RNA with U25C, A26G, C27A, U28G, A31G
# DNA 1: CAATCTGAATTCCGGTCTCCC
# DNA 2: TGGTGGCTACGACGGGATT
# B14: AAUAUAG (DNA:RNA)
# RNA: B11 RNA with G25A, C26A, C29U, C31G
# DNA 1: CAATCTGAATTCCGGTCTCCC
# DNA 2: TGGTGGCTACGACGGGATT
# B15: GCUGCUA (DNA:RNA)
# RNA: B11 RNA with A28G, A30U, C31A
# DNA 1: CAATCTGAATTCCGGTCTCCC
# DNA 2: TGGTGGCTACGACGGGATT
# B16: UGGAAUC (DNA:RNA)
# RNA: B11 RNA with G25U, C26G, U27G, C29A, A30U
# DNA 1: CAATCTGAATTCCGGTCTCCC
# DNA 2: TGGTGGCTACGACGGGATT
# B17: UGAUGGA (DNA:RNA)
# RNA: B1 RNA with A26G, C27A
# DNA 1: CAATCTGAATTCCGGTCTCCC
# DNA 2: TGGTGGCTACGACGGGATT
# B18: UGGAGUC (DNA:RNA)
# RNA: B11 RNA with G25U, C26G, U27G, C29G, A30U
# DNA 1: CAATCTGAATTCCGGTCTCCC
# DNA 2: TGGTGGCTACGACGGGATT
# B19: UGAGUCU (DNA:RNA)
# RNA: B1 RNA with A26G, C27A, U28G, G29U, G30C, A31U
# DNA 1: CAATCTGAATTCCGGTCTCCC
# DNA 2: TGGTGGCTACGACGGGATT
# B20: UGGAUUG (DNA:RNA)
# RNA: B11 RNA with G25U, C26G, U27G, C29U, A30U, C31G
# DNA 1: CAATCTGAATTCCGGTCTCCC
# DNA 2: TGGTGGCTACGACGGGATT
# B21: UGGAUUC (DNA:RNA)
# RNA: B11 RNA with G25U, C26G, U27G, C29U, A30U
# DNA 1: CAATCTGAATTCCGGTCTCCC
# DNA 2: TGGTGGCTACGACGGGATT
# B22: UGCUGGA (DNA:RNA)
# RNA: B1 RNA with A26G
# DNA 1: CAATCTGAATTCCGGTCTCCC
# DNA 2: TGGTGGCTACGACGGGATT
# B23: UGGAUGA (DNA:RNA)
# RNA: B1 RNA with A26G, C27G, U28A, G29U
# DNA 1: CAATCTGAATTCCGGTCTCCC
# DNA 2: TGGTGGCTACGACGGGATT
# B24: UCCUGGA (DNA:RNA)
# RNA: B1 RNA with A26C
# DNA 1: CAATCTGAATTCCGGTCTCCC
# DNA 2: TGGTGGCTACGACGGGATT
# B25: UGGAUGG (DNA:RNA)
# RNA: B1 RNA with A26G, C27G, U28A, G29U, A31G
# DNA 1: CAATCTGAATTCCGGTCTCCC
# DNA 2: TGGTGGCTACGACGGGATT
# B26: UGGAUGC (DNA:RNA)
# RNA: B11 RNA with G25U, C26G, U27G, C29U, A30G
# DNA 1: CAATCTGAATTCCGGTCTCCC
# DNA 2: TGGTGGCTACGACGGGATT
# B27: UGGAGGC (DNA:RNA)
# RNA: B1 RNA with A26G, C27G, U28A, A31C
# DNA 1: CAATCTGAATTCCGGTCTCCC
# DNA 2: TGGTGGCTACGACGGGATT
# B28: ACAACCU (DNA:RNA)
# RNA: B11 RNA with G25A, U27A, A30C, C31U
# DNA 1: CAATCTGAATTCCGGTCTCCC
# DNA 2: TGGTGGCTACGACGGGATT
# B29: AGCGAAA (DNA:RNA)
# RNA: B1 RNA with U25A, A26G, U28G, G29A, G30A
# DNA 1: CAATCTGAATTCCGGTCTCCC
# DNA 2: TGGTGGCTACGACGGGATT
# B30: UUUUUGU (DNA:RNA)
# RNA: B1 RNA with A26U, C27U, G29U, A31U
# DNA 1: CAATCTGAATTCCGGTCTCCC
# DNA 2: TGGTGGCTACGACGGGATT
# B31: UCGUCCC (DNA:RNA)
# RNA: B11 RNA with G25U, U27G, A28U, A30C
# DNA 1: CAATCTGAATTCCGGTCTCCC
# DNA 2: TGGTGGCTACGACGGGATT
# Molecular target: T1, RBFOX1 RRM
# Assay: EMSA; HiTS-Eq, 1 nM pool, 10 min; buffer printed only for the single-RNA assays: 10 mM Tris pH 7.5, 150 mM NaCl, 3.4 mM EDTA, 0.001% NP-40, 30 C
# Conditions: tags: His6 N-terminal (pET28a); label: 5' 32P
# Procedure, shortened: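 Purified RbFox RRM, wild type or mutant, was incubated for 10 min in 50 µL with 1 nM of a 5′-radiolabelled RNA pool carrying 7 randomized nucleotides, whose flanks were annealed to DNA oligonucleotides, over a series of increasing protein concentrations. Unbound RNA was resolved on 8% native PAGE, cut out, reverse-transcribed, barcoded by PCR and sequenced on an Illumina HiSeq 2500. Relative association constants were derived from changes in read counts for each RNA species versus the control reaction and normalised to the cognate motif.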
row,Binder,binding signal
1,B1,0.00358 KA relative to UGCAUGU
2,B2,0.00953 KA relative to UGCAUGU
3,B3,0.0234 KA relative to UGCAUGU
4,B4,0.0279 KA relative to UGCAUGU
5,B5,0.0244 KA relative to UGCAUGU
6,B6,0.0426 KA relative to UGCAUGU
7,B7,0.0225 KA relative to UGCAUGU
8,B8,0.0318 KA relative to UGCAUGU
9,B9,0.0288 KA relative to UGCAUGU
10,B10,0.00494 KA relative to UGCAUGU
11,B11,0.00819 KA relative to UGCAUGU
12,B12,0.00247 KA relative to UGCAUGU
13,B13,0.00639 KA relative to UGCAUGU
14,B14,0.00237 KA relative to UGCAUGU
15,B15,0.0167 KA relative to UGCAUGU
16,B16,0.0233 KA relative to UGCAUGU

row,Binder,binding signal
1,B17,0.00526 KA relative to UGCAUGU
2,B18,0.0349 KA relative to UGCAUGU
3,B19,0.0175 KA relative to UGCAUGU
4,B20,0.0448 KA relative to UGCAUGU
5,B21,0.0192 KA relative to UGCAUGU
6,B22,0.0106 KA relative to UGCAUGU
7,B23,0.0437 KA relative to UGCAUGU
8,B24,0.00715 KA relative to UGCAUGU
9,B25,0.0304 KA relative to UGCAUGU
10,B26,0.0582 KA relative to UGCAUGU
11,B27,0.0186 KA relative to UGCAUGU
12,B28,0.000511 KA relative to UGCAUGU
13,B29,0.0048 KA relative to UGCAUGU
14,B30,0.0281 KA relative to UGCAUGU
15,B31,0.00735 KA relative to UGCAUGU
